Test results as given in PubChem BioAssay AID1259421 (Broad Institute, 2018).
Several values for one entry are separate records, joined by “and”; a condition that tells them apart may be missing. Equal values may be shown once. Out of some 6,400 compounds screened, about 610 (9.5%) were called active. Rule as the data show it: active = activity change below about -70%; inconclusive = no clear call, values can overlap the other calls; inactive = above that. For the sample, actives were picked, then their nearest neighbours and some compounds at random. The source holds several records for some structures; these can differ, active in one and inactive in another.

Test: Toxoplasma gondii ME49Luc growth in HeLa cells, luciferase, no IFN-y, primary screen (AID 1259421)
Settings: T. gondii ME49Luc in HeLa, 72 h, stronger effect = lower value, concentration not given here
For O=C(O)c1cc2cc(Cl)ccc2[nH]1, the activity change, negative = inhibition was 10.5% (inactive). With COc1ccc([C@@H]2Sc3ccccc3NC(=O)[C@@H]2O)cc1 the activity change, negative = inhibition was 11.7% (inactive). With CCOc1ccc(Cc2cc([C@@]34OC[C@@](CO)(O3)[C@@H](O)[C@H](O)[C@H]4O)ccc2Cl)cc1 the activity change, negative = inhibition was 12.2% (inactive). In the case of COC(=O)C[C@H]1C(C)(C)C(=O)[C@@H]2CC3C4=CC(=O)O[C@@H](c5ccoc5)[C@]4(C)CCC3[C@@]1(C)C2=O (stereo partly specified), the activity change, negative = inhibition is reported as 6.27% (inactive). With CCOc1cc(/C=C(/C#N)C(N)=O)cc(CSc2ccccc2)c1O the activity change, negative = inhibition was 32.6% (inactive). With CC[C@@]1(O)C(=O)OCc2c1cc1n(c2=O)Cc2c-1nc1cc(F)c(C)c3c1c2[C@@H](N)CC3 the activity change, negative = inhibition was -89.9% (active). For CC(C)c1cc(C(=O)N2Cc3ccc(CN4CCN(C)CC4)cc3C2)c(O)cc1O, the activity change, negative = inhibition was -63.5% (inactive). With NCCc1ccn[nH]1 the activity change, negative = inhibition was 7.65% (inactive). With C[C@]1(Cn2ccnn2)C(C(=O)O)N2C(=O)CC2S1(=O)=O (stereo partly specified) the activity change, negative = inhibition was 0.084% (inactive). In the case of Cc1cccc(C)c1NC(=O)CC12CCCN1CCC2, the activity change, negative = inhibition is reported as 13.3% (inactive). For O=c1[nH]cnc2ccccc12, the activity change, negative = inhibition was 0.966% (inactive) and 1.04% (inactive). In the case of CC(C)[N+]1(C)C2CCC1CC(OC(=O)C(CO)c1ccccc1)C2 (stereo unspecified), the activity change, negative = inhibition is reported as 0.0846% (inactive). For O=C(O)COCCN1CCN([C@H](c2ccccc2)c2ccc(Cl)cc2)CC1, the activity change, negative = inhibition was -64.2% (inactive). In the case of Cc1nc(NC(=O)N2CCC[C@H]2C(N)=O)sc1-c1ccnc(C(C)(C)C(F)(F)F)c1, the activity change, negative = inhibition is reported as -3.31% (inactive). With CCN(CC)CC(=O)Oc1ccc(NC(C)=O)cc1 the activity change, negative = inhibition was 7.5% (inactive). For Nc1cc(Nc2ccc(S(N)(=O)=O)cc2)ncn1, the activity change, negative = inhibition was 14.5% (inactive). In the case of O=C(NCCc1ccc(O)c(O)c1)C12CC3CC(CC(C3)C1)C2, the activity change, negative = inhibition is reported as 1.2% (inactive). In the case of Nc1ncn([C@H]2C[C@H](O)[C@@H](CO)O2)c(=O)n1, the activity change, negative = inhibition is reported as 35.6% (inactive). For C[C@@H]1O[C@@H](O[C@@H]2[C@H](Oc3cc(O)c(C(=O)CCc4ccc(O)cc4)c(O)c3)O[C@H](CO)[C@@H](O)[C@@H]2O)[C@H](O)[C@H](O)[C@H]1O, the activity change, negative = inhibition was 5.31% (inactive). With Nc1nc2c(cnn2CCc2ccccc2)c2nc(-c3ccco3)nn12 the activity change, negative = inhibition was 16.9% (inactive) and 59.6% (inactive). In the case of CC(C)C(=O)Nc1ccc([N+](=O)[O-])c(C(F)(F)F)c1, the activity change, negative = inhibition is reported as 12.9% (inactive). For NCCCCNS(=O)(=O)c1ccc2c(Cl)cccc2c1, the activity change, negative = inhibition was 2.08% (inactive). In the case of COc1c(N2CCNC(C)C2)c(F)cc2c(=O)c(C(=O)O)cn(C3CC3)c12 (stereo unspecified), the activity change, negative = inhibition is reported as 7.25% (inactive) and -78% (active). In the case of Cc1ncc(-c2ccnc(Nc3ccc(S(C)(=O)=O)cc3)n2)n1C(C)C, the activity change, negative = inhibition is reported as -84.5% (active). For CC12CCC3c4ccc(OC(=O)c5ccccc5)cc4CCC3C1CCC2O (stereo unspecified), the activity change, negative = inhibition was -15.9% (inactive). In the case of N[C@H](C(=O)O)[C@@H]1CC(Cl)=NO1, the activity change, negative = inhibition is reported as -72.2% (active). In the case of OCCN1CCN(CCCN2c3ccccc3Sc3ccc(Cl)cc32)CC1, the activity change, negative = inhibition is reported as -81% (active). For Cc1ccc(C(=O)Nc2ccc(Oc3cc4cnn(C)c4cc3-c3cn[nH]c3)c(F)c2)c(=O)n1-c1ccc(F)cc1, the activity change, negative = inhibition was -82.1% (active). In the case of O=C(O)c1cc(=O)c2c3nc4ccccc4oc-3cc(=O)c2[nH]1, the activity change, negative = inhibition is reported as 1.96% (inactive). For CCC(=O)OCC(=O)[C@@]1(OC(=O)CC)[C@H](C)CC2C3C([C@@H](O)C[C@@]21C)[C@@]1(C)C=CC(=O)C=C1C[C@H]3Cl (stereo partly specified), the activity change, negative = inhibition was 2.29% (inactive). With O=c1[nH]c(=O)c2cn[nH]c2[nH]1 the activity change, negative = inhibition was -8.15% (inactive). For C[C@@H]1CC2C3CCC4=CC(=O)C=C[C@]4(C)[C@@]3(F)[C@@H](O)C[C@]2(C)[C@@]1(O)C(=O)COP(=O)(O)O (stereo partly specified), the activity change, negative = inhibition was 0.571% (inactive) and -5.12% (inactive). With CN[C@@H]1C[C@H]2O[C@@](C)([C@@H]1OC)n1c3ccccc3c3c4c(c5c6ccccc6n2c5c31)C(=O)N[C@H]4O the activity change, negative = inhibition was -88.9% (active). In the case of O=C(O)c1ccc(NC2OCC(O)C(O)C2O)cc1 (stereo unspecified), the activity change, negative = inhibition is reported as 11.7% (inactive). In the case of CC[C@@H](C)Nc1cc(C(=O)NC2CC3CCC(C2)N3c2ccc(C(=O)C3CC3)cn2)c(C)cc1C(N)=O (stereo partly specified), the activity change, negative = inhibition is reported as -89.6% (active). With NC(=O)CCC1NC(=O)C(Cc2ccccc2)NC(=O)C(Cc2ccc(O)cc2)NC(=O)CCSSCC(C(=O)N2CCCC2C(=O)NC(CCCN=C(N)N)C(=O)NCC(N)=O)NC(=O)C(CC(N)=O)NC1=O (stereo unspecified) the activity change, negative = inhibition was 7.89% (inactive). For CC(=O)NC[C@H]1CN(c2ccc(N3CCN(C(=O)CO)CC3)c(F)c2)C(=O)O1, the activity change, negative = inhibition was 6.07% (inactive). With CN(C)C1CCN(C(=O)c2ccc(NC(=O)Nc3ccc(-c4nc(N5CCOCC5)nc(N5CCOCC5)n4)cc3)cc2)CC1 the activity change, negative = inhibition was -1.91% (inactive). With C[N+](C)(CCOc1ccccc1)Cc1ccccc1 the activity change, negative = inhibition was 13.6% (inactive). In the case of COc1cc(S(C)=O)ccc1-c1nc2ncccc2[nH]1 (stereo unspecified), the activity change, negative = inhibition is reported as -7.2% (inactive) and 19.1% (inactive). For O=C(Nc1ccc([N+](=O)[O-])cc1Cl)c1cc(Cl)ccc1O, the activity change, negative = inhibition was -93% (active) and 4.01% (inactive). For CCn1c(=O)n(C2=C(CO)CN(CC3CCCCCCC3)CC2)c2ccccc21, the activity change, negative = inhibition was 12.4% (inactive) and -0.696% (inactive). With O=c1[nH]nc2c3c(cccc13)NC(CN1Cc3ccccc3C1)=N2 the activity change, negative = inhibition was 12.4% (inactive). In the case of C[C@]12C=CC(=O)C=C1CCC1C2[C@@H](O)C[C@@]2(C)C1CC[C@]2(O)C(=O)CO (stereo partly specified), the activity change, negative = inhibition is reported as 1.25% (inactive) and -8.87% (inactive). With C1=C/COCc2cc(ccc2OCCN2CCCC2)Nc2nccc(n2)-c2cccc(c2)COC/1 the activity change, negative = inhibition was -80.3% (active). With CCC[C@@H]1C[C@@H](C(=O)NC(C(C)Cl)[C@H]2O[C@H](SC)[C@H](O)[C@@H](O)[C@H]2O)N(C)C1 (stereo partly specified) the activity change, negative = inhibition was -1.81% (inactive) and 9.35% (inactive). In the case of Clc1ccc2c(N3CCN(CCCN4CCN(c5ccnc6cc(Cl)ccc56)CC4)CC3)ccnc2c1, the activity change, negative = inhibition is reported as 1.21% (inactive). In the case of Cc1ccc(C(=O)N(CCCN)[C@@H](c2oc3cc(Cl)ccc3c(=O)c2Cc2ccccc2)C(C)C)cc1, the activity change, negative = inhibition is reported as -80.4% (active). For COC(F)(F)C(Cl)Cl, the activity change, negative = inhibition was 19.6% (inactive). In the case of CCCCCCCCc1ccc(-c2ccc(C(=O)O)cc2)cc1, the activity change, negative = inhibition is reported as 18% (inactive). For CC(=O)OC[C@H]1O[C@@](COC(C)=O)(O[C@H]2O[C@H](COC(C)=O)[C@@H](OC(C)=O)[C@H](OC(C)=O)[C@H]2OC(C)=O)[C@@H](OC(C)=O)[C@@H]1OC(C)=O, the activity change, negative = inhibition was 4.98% (inactive).
